Inconclusive results are not listed. Active and inactive are the calls of the source. Unless noted, the call rests on the fitted dose curve; in most records, active means well fitted curve in the direction sought with a large enough effect in the repeat runs; inconclusive means weak or mixed curves; inactive means no such curve, though single readings can be large; an effect the other way counts as inactive or inconclusive.
Key:
[1] = qHTS assay to identify small molecule agonists of the vitamin D receptor (VDR) signaling pathway - cell viability counter screen (AID 743224); further: on the % scale 0 is the no-effect control and ±100 the full control effect; nearly all actives have a fitted effect of over 50% in size
Outline: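 Cells: VDR-bla, 2,000/well, settled 4 h. Treatment: compounds in DMSO, 16 h, 37C/5% CO2. Readout: CellTiter-Glo luminescence after 30 min RT.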

[2] = qHTS assay to identify small molecule agonists of the NFkB signaling pathway - cell viability counter screen (AID 1159515; calls by dose curve; further: on the % scale 0 is the no-effect control and ±100 the full control effect; nearly all actives have a fitted effect of over 55% in size)
Outline: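 Cells are seeded (2,000 NFkB-bla ME-180 per well), rested overnight, and dosed with DMSO-dissolved compounds for 5 hr at 37 C. Viability is then read by CellTiter-Glo luminescence after 30 min at room temperature.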

[3] = qHTS assay to identify small molecule agonists of the endoplasmic reticulum stress response signaling pathway (AID 1159516; active means well fitted activation curve with a large enough effect in the signal ratio in the repeat runs, not every such curve was filed as active; the % refers to the signal ratio; further: on the % scale 0 is the no-effect control and ±100 the full control effect)
Outline: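 Cells are seeded at 1,500 per well and incubated overnight. Compounds in DMSO are added for 5 hr at 37 C, then beta-lactamase FRET substrate for 2 hr at room temperature, and fluorescence at 460 and 530 nm is measured.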

[4] = qHTS assay to identify small molecule agonists of the endoplasmic reticulum stress response signaling pathway - cell viability counter screen (AID 1159517; calls by dose curve;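 further: HeLa cells carrying an ER stress response element beta-lactamase reporter; on the % scale 0 is the no-effect control and ±100 the full control effect; nearly all actives have a fitted effect of over 50% in size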)
Outline: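 Cpd-treated ESRE-bla HeLa (5 hr, 37 C) → LiveBLAzer 2 hr RT → CellTiter-Glo 30 min RT → luminescence.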

[5] = qHTS assay to identify small molecule antagonists of the retinoid-related orphan receptor gamma (ROR-gamma) signaling pathway - cell viability counter screen (AID 1159520); further: on the % scale 0 is the no-effect control and ±100 the full control effect; nearly all actives have a fitted effect of over 50% in size
Outline: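 Tet-on ROR gamma CHO cells (1,000/well) were plated 4 hr, given compounds in DMSO for 2 hr at 37 C, then induced with 1 uM final doxycycline for 16 hr. Viability was read as ATP by CellTiter-Glo luminescence after 30 min.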

[6] = molecular target: Nuclear receptor ROR-gamma (Homo sapiens) (UniProt P51449); experiment: qHTS assay to identify small molecule antagonists of the retinoid-related orphan receptor gamma (ROR-gamma) signaling pathway (AID 1159521;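 further: CHO cells with doxycycline inducible ROR-gamma driving an RORE luciferase reporter; top concentration of the series differs between compounds; on the % scale 0 is the no-effect control and ±100 the full control effect; nearly all actives have a fitted effect of over 50% in size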)
Outline: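 Screening format: cell-based luciferase reporter in CHO cells with doxycycline-inducible RORγ. Compound pre-exposure lasts 2 h, doxycycline is 1 uM final, induction runs 16 h at 37 C, and ONE-Glo luminescence is read.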

[7] = qHTS assay to identify small molecule agonists of the AP-1 signaling pathway - cell viability counter screen (AID 1159525; calls by dose curve; further: nearly all actives have a fitted effect of over 55% in size)
Outline: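 Each titration point was normalised to DMSO and tetra n-octyl ammonium bromide controls. The read was Cell Titer Glo luminescence after 30 min at RT, following 5 h compound exposure of ME-180 AP-1-bla cells at 37 °C.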

[8] = qHTS assay to identify small molecule agonists of the AP-1 signaling pathway (AID 1159526; calls by dose curve; further: on the % scale 0 is the no-effect control and ±100 the full control effect)
[9] = molecular target: Retinoic acid receptor RXR-alpha (Homo sapiens) (UniProt P19793); experiment: qHTS assay to identify small molecule agonists of the RXR signaling pathway (AID 1159527; calls by dose curve; further: on the % scale 0 is the no-effect control and ±100 the full control effect; nearly all actives have a fitted effect of over 35% in size)
Sequence of Retinoic acid receptor RXR-alpha (Homo sapiens) (P19793 whole entry, looked up): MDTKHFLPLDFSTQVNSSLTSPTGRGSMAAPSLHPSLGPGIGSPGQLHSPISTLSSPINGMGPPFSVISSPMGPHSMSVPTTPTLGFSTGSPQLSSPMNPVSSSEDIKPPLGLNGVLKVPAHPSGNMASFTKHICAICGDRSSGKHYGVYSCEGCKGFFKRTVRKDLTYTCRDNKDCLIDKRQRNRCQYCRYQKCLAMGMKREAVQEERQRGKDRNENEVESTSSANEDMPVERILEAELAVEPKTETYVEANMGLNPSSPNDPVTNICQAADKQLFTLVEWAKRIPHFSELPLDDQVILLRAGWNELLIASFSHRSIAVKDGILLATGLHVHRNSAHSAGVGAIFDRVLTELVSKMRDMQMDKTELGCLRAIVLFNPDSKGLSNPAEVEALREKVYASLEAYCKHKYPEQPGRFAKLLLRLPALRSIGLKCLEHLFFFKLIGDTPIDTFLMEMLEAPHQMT
Outline: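 Fluorescence ratio readout (460 vs 530 nm) from GeneBLAzer RXR-alpha HEK 293T cells after 16 hr compound treatment; cells seeded 5 hr beforehand in low-serum, charcoal-stripped medium.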

[10] = qHTS assay to identify small molecule agonists of the RXR signaling pathway - cell viability counter screen (AID 1159529)
Outline: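 Viability read-out for the RXR-alpha agonist qHTS: luminescent CellTiter-Glo signal after 30 min at RT. HEK 293T bla reporter cells, 2% charcoal-stripped FBS, 16 hr compound incubation; tetraoctyl ammonium bromide as cytotoxic control.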

[11] = qHTS assay to identify small molecule antagonists of the retinoid acid receptor (RAR) signaling pathway - cell viability counter screen (AID 1159551); further: on the % scale 0 is the no-effect control and ±100 the full control effect; nearly all actives have a fitted effect of over 35% in size
Outline: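 Cells (C3RL4) are plated, incubated overnight, dosed with compound in DMSO, then given retinol at 1 uM final. After 6 h at 37 C, CellTiter-Glo is added and luminescence read following 30 min at room temperature.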

[12] = qHTS assay to identify small molecule antagonists of the retinoic acid receptor (RAR) signaling pathway (AID 1159552)
Outline: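 Using a RARE-driven luciferase construct in C3RL4 cells, retinol at 1 uM final provided the agonist stimulus while compounds were co-applied. After 6 hours at 37 C, luminescence was recorded to flag inhibitors of retinol signaling.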

[13] = qHTS assay to identify small molecule agonists of the retinoic acid receptor (RAR) signaling pathway (AID 1159553); details: C3RL4 RARE luciferase reporter, agonist, 6 h; activation: at 73.3 µM (top of the series); further: on the % scale 0 is the no-effect control and ±100 the full control effect
Outline: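 Seed C3RL4 reporter cells at 1,000 per well and incubate overnight at 37 C. Add compounds in DMSO, incubate 6 hr. Add luciferase reagent, wait 30 min at room temperature, read luminescence.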

[14] = qHTS assay to identify small molecule antagonists of the estrogen related receptor (ERR) signaling pathway from Tox21 library - cell viability counter screen (AID 1224834); further: on the % scale 0 is the no-effect control and ±100 the full control effect; nearly all actives have a fitted effect of over 30% in size
Outline: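 ERR cells, 2,000/well; 6 h settle at 37 C/5% CO2; pin-tool compound transfer in DMSO; 17.5 h at 37 C; CellTiter-Fluor, 30 min; fluorescence intensity.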

[15] = qHTS assay to identify small molecule agonists of the constitutive androstane receptor (CAR) signaling pathway - cell viability counter screen (AID 1224836); further: on the % scale 0 is the no-effect control and ±100 the full control effect; nearly all actives have a fitted effect of over 45% in size
Outline: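 Multiplexed viability check: HepG2-CYP2B6-hCAR cells, 15-point compound dosing, 0.75 uM PK11195 final, 23 h at 37 C, CellTiter-Fluor fluorescence.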

[16] = qHTS assay to identify small molecule antagonists of the constitutive androstane receptor (CAR) signaling pathway - cell viability counter screen (AID 1224837); further: on the % scale 0 is the no-effect control and ±100 the full control effect; nearly all actives have a fitted effect of over 45% in size
Outline: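 Viability was measured with CellTiter-Fluor in a HepG2 line carrying stably transfected hCAR and a CYP2B6-2.2kb construct. Cells were exposed for 23 hr at 37 C to 15 compound concentrations with 50 nM CITCO as agonist.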

[17] = molecular target: Nuclear receptor subfamily 1 group I member 3 (Homo sapiens) (UniProt Q14994); experiment: qHTS assay to identify small molecule antagonists of the constitutive androstane receptor (CAR) signaling pathway (AID 1224838);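 further: HepG2 cells stably expressing hCAR with CYP2B6 luciferase reporter stimulated by CITCO; nearly all actives have a fitted effect of over 40% in size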; further: potency means the concentration at half of the fitted maximal effect; on activity, negative = inhibition: on the % scale 0 is the no-effect control and ±100 the full control effect
Sequence of Nuclear receptor subfamily 1 group I member 3 (Homo sapiens) (Q14994 whole entry, looked up): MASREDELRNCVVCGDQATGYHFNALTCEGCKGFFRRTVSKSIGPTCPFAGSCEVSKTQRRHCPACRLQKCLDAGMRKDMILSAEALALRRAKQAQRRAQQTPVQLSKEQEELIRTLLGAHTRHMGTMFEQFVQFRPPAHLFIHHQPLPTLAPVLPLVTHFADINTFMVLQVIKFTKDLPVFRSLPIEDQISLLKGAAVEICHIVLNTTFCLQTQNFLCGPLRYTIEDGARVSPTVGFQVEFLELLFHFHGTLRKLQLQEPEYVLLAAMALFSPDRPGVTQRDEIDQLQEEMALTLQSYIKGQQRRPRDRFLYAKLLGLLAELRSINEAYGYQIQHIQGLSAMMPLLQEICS
Outline: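 Antagonist mode used CITCO at a final 50 nM to activate CAR in human hepatoma HepG2 cells carrying stable hCAR and a 2.2 kb CYP2B6 promoter-luciferase construct. Compounds were tested at 15 concentrations over 24 h, with luminescence as the end point.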

[18] = qHTS assay to identify small molecule antagonists of the vitamin D receptor (VDR) signaling pathway - cell viability counter screen (AID 743225)
Outline: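 In this counter screen, VDR-bla HEK 293T cells receive test compound plus 3 nM final calcitriol for 16 h at 37C. Room-temperature steps of 2 h with the beta-lactamase substrate, then 30 min with CellTiter-Glo, precede the luminescence read.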

[19] = molecular target: Luciferin 4-monooxygenase (Photinus pyralis) (UniProt P08659); experiment: qHTS assay to identify small molecule inhibitors of firefly luciferase (AID 1224835); further: nearly all actives have a fitted effect of over 25% in size; further: potency means the concentration at half of the fitted maximal effect
Sequence of Luciferin 4-monooxygenase (Photinus pyralis) (P08659 whole entry, looked up): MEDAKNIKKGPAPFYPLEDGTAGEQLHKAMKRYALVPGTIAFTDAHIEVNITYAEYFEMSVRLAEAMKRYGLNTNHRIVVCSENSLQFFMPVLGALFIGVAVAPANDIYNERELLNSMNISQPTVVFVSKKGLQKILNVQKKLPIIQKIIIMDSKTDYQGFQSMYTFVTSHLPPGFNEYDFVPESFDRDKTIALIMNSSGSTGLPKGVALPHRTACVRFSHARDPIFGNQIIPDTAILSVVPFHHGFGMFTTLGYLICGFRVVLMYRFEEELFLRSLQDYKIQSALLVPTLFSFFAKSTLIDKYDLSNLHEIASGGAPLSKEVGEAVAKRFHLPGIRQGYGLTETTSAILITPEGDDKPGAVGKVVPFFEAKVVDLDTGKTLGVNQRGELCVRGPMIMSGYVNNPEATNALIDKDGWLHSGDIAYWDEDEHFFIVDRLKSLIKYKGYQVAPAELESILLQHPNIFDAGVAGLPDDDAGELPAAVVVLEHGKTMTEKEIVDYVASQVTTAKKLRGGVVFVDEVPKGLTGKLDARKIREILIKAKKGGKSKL
Outline: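 Quantitative HTS format; KM concentrations of both substrates. Purified P. pyralis FLuc activity quantified from luminescence images.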

O=CO
inactive: activity change, negative = cytotoxicity [1] -15.6% [at 5.95 µM] | activity, negative = cytotoxic [2] -18.4% [at 6.95 µM] | activation [3] -2.58% [at 6.95 µM] | activity change, negative = cytotoxicity [4] -1.24% [at 6.95 µM] | activity, negative = cytotoxicity [5] 0.77% [at 8.39 µM] | activity change, negative = inhibition [6] 22.1% [at 8.39 µM] | viability change, negative = cytotoxic [7] 1.49% [at 6.97 µM] | activation [8] 1.24% [at 6.97 µM] | activation [9] 1.02% [at 6.98 µM] | activity change, negative = cytotoxicity [10] 0.323% [at 6.97 µM] | activity change, negative = cytotoxicity [11] 2.98% [at 8.39 µM] | activity, negative = inhibition [12] -7.08% [at 8.39 µM] | activation [13] -3.33% [at 8.36 µM] | viability change, negative = cytotoxic [14] -0.634% [at 8.39 µM] | viability change, negative = cytotoxic [15] 2.87% [at 8.39 µM] | activity change, negative = cytotoxicity [16] -0.437% [at 8.39 µM] | activity, negative = inhibition [17] -2.01% [at 8.39 µM]

Cc1ccc2c(c1)c1c3n2CCNC3CCC1 (centres undefined)
active: Potency [17] 0.75 µM
inactive: outcome [1] | outcome [18] | outcome [2] | outcome [3] | outcome [4] | outcome [5] | outcome [7] | outcome [8] | Potency [9] | outcome [10] | outcome [11] | Potency [12] | Potency [13] | Potency [14] | Potency [19]

CC1=NN(c2ccc(S(=O)(=O)O)cc2)C(=O)C1N=Nc1ccccc1 (centres undefined)
active: Potency [19] 71 µM
inactive: outcome [1] | outcome [18] | outcome [2] | outcome [3] | outcome [4] | outcome [5] | outcome [6] | outcome [7] | outcome [8] | Potency [9] | outcome [10] | outcome [11] | Potency [13] | Potency [17]

Cc1nc(C)nc(N2C[C@@H](C)N(c3ccnc([C@@H](C)O)n3)[C@@H](C)C2)n1
inactive: outcome [1] | outcome [18] | outcome [3] | outcome [4] | outcome [5] | outcome [6] | outcome [7] | outcome [8] | Potency [9] | outcome [10] | outcome [11] | Potency [12] | Potency [13] | Potency [14] | outcome [15] | Potency [16]

O=S1(=O)CCCC1
inactive: outcome [1] | outcome [18] | outcome [2] | outcome [3] | outcome [4] | outcome [5] | outcome [7] | outcome [8] | outcome [10] | Potency [12] | Potency [13] | Potency [14] | Potency [19] | outcome [15] | Potency [16] | Potency [17]

FC(F)(F)c1ccc(Cl)cc1Cl
inactive: outcome [1] | outcome [18] | outcome [3] | outcome [4] | outcome [5] | outcome [6] | outcome [7] | outcome [8] | Potency [9] | outcome [10] | outcome [11] | Potency [12] | Potency [14] | Potency [19] | Potency [16]
active: activation [13] 0.481%

CC(C)(c1ccc(Oc2ccc3c(c2)C(=O)OC3=O)cc1)c1ccc(Oc2ccc3c(c2)C(=O)OC3=O)cc1
inactive: outcome [1] | outcome [2] | outcome [3] | outcome [4] | outcome [5] | outcome [6] | outcome [7] | outcome [8] | outcome [10] | outcome [11] | Potency [13] | outcome [15] | Potency [17]

CC(=O)Nc1ncc([N+](=O)[O-])s1
inactive: outcome [1] | outcome [18] | outcome [2] | outcome [3] | outcome [4] | outcome [5] | outcome [6] | outcome [7] | outcome [8] | Potency [9] | outcome [10] | outcome [11] | Potency [12] | Potency [13] | Potency [14] | Potency [19]

CCCOC(=O)CCCCC(=O)OCCC
inactive: outcome [1] | outcome [18] | outcome [2] | outcome [3] | outcome [4] | outcome [5] | outcome [6] | outcome [7] | outcome [8] | Potency [9] | outcome [10] | outcome [11] | Potency [12] | Potency [13] | Potency [14] | outcome [15] | Potency [16]

Cc1nc([N+](=O)[O-])cn1-c1ccc([N+](=O)[O-])cc1
inactive: outcome [1] | outcome [18] | outcome [2] | outcome [3] | outcome [4] | outcome [5] | outcome [6] | outcome [7] | outcome [8] | Potency [9] | outcome [10] | outcome [11] | Potency [12] | Potency [13] | Potency [14] | Potency [19] | Potency [16]

From PubChem BioAssay (Tox21)
